Test systems include LRRK2; LTK; LYN; MAK; MAP3K15; MAP3K1; MAP3K2.
Holding throughout (settings): concentration: 1 μM, replicates: in singlicate; n = 1
The test system of the next test is T1, LKB1.
T1 construct: gene STK11

The next test relates to T2, LOK.
T2 construct: gene STK10

For another test, the system named is T3, LZK.
T3 construct: gene MAP3K13
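Also: KINOMEscan kinase panel screen.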

On to `CCc1nc(-c2cccc(N(C)S(=O)(=O)c3ccccc3)c2)c(-c2ccnc(Nc3ccc(N4CCN(C(C)=O)CC4)nc3)n2)s1` [GSK1645895], for which the “%Inh” value is reported as 4% with LKB1; 15% in the test on LOK; 0% in the test with LRRK2; 0% with LTK; 4% with LYN; 0% in the test on LZK. Moreover, the “%Inh” value in the test on MAK came out at 22%; in the test on MAP3K15, 0%; in the test with MAP3K1, 22%; in the test with MAP3K2, 0%.

On to `Clc1cccc(-c2nc(Nc3ccncc3)c3ccccc3n2)c1` [GW873004], for which the “%Inh” value came to 28% with LKB1; 59% with LOK; 0% in the test with LRRK2; 6% in the test with LTK; 0% with LYN; 0% with LZK. The “%Inh” value in the test with MAK, with MAP3K15, in the test with MAP3K1 and in the test on MAP3K2 was 0% throughout.

Take `CSc1nn2c(=O)cc(N3CCOCC3)nc2n1Cc1cccc(Cl)c1Cl` [GSK2347225]: the “%Inh” value in the test with LKB1 stood at 0%; in the test with LOK it was 0%; in the test on LRRK2, 0%; in the test with LTK, 4%; with LYN it was 10%; with LZK it was 0%. For the same molecule, the “%Inh” value is recorded as 24% in the test with MAK, 0% in the test with MAP3K15, 6% with MAP3K1 and 1% in the test on MAP3K2.

Take `O=C(Nc1n[nH]c2nc(-c3ccco3)c(Br)cc12)c1ccc(CN2CCCC2)cc1.O=C(O)[C@H](O)[C@@H](O)C(=O)O` [SB-742352]: the “%Inh” value came to 0% in the test on LKB1; 14% in the test on LOK; 0% in the test with LRRK2; 21% in the test with LTK; 50% in the test with LYN; 0% with LZK. Also, the “%Inh” value came to 20% in the test on MAK, 0% in the test with MAP3K15, 0% in the test with MAP3K1 and 0% in the test with MAP3K2.

In the case of `c1ccc(-c2ccc3c(-c4ccnc(Nc5ccc6c(c5)OCCO6)n4)cnn3n2)cc1` [GW818941], the “%Inh” value in the test with LKB1 stood at 0%; with LOK it was 17%; in the test on LRRK2, 29%; in the test on LTK it was 0%; in the test with LYN, 0%; in the test on LZK it was 0%. The “%Inh” value in the test on MAK was found to be 100%; in the test on MAP3K15, 11%; with MAP3K1 it was 1%; in the test on MAP3K2, 0%.

With `COC(=O)c1c(-c2ccccc2)c2cc(Cl)ccc2c(=O)n1Cc1ccc(S(C)(=O)=O)cc1`, the “%Inh” value with LKB1 turned out to be 0%; in the test with LOK it was 4%; with LRRK2, 2%; with LTK, 0%; in the test on LYN, 20%; in the test with LZK, 0%. For the same molecule, the “%Inh” value in the test on MAK stood at 5%; in the test on MAP3K15, 20%; with MAP3K1, 0%; with MAP3K2, 0%.

In the case of `Fc1ccc(-c2ncn(CCCNCc3ccccc3)c2-c2ccncc2)cc1`, the “%Inh” value in the test on LKB1 is listed as 27%; in the test with LOK it was 19%; in the test on LRRK2, 0%; with LTK, 0%; in the test on LYN it was 22%; with LZK, 12%. Moreover, the “%Inh” value is 5% in the test on MAK, 10% in the test on MAP3K15, 15% in the test on MAP3K1 and 0% with MAP3K2.

On to `CC(C)(C)c1ccc(-n2cnc3c(N)ncnc32)cc1` [SKF-97263], for which the “%Inh” value was 0% with LKB1; 2% in the test with LOK; 22% with LRRK2; 6% in the test on LTK; 5% with LYN; 0% in the test with LZK. Moreover, the “%Inh” value in the test with MAK was 8%; with MAP3K15, 16%; with MAP3K1, 8%; in the test with MAP3K2 it was 1%.

For `CCc1nc(-c2cccc(C)c2)c(-c2ccnc(NC(=O)c3ccccc3)c2)s1`, the “%Inh” value worked out at 0% in the test on LKB1; 11% in the test with LOK; 3% in the test with LRRK2; 10% in the test with LTK; 8% in the test with LYN; 42% with LZK. Also, the “%Inh” value came out at 16% with MAK, 2% in the test with MAP3K15, 2% in the test on MAP3K1 and 0% with MAP3K2.

As for `Nc1nc(-c2ccc3c(N)n[nH]c3c2)cc(N2CCC[C@@H](C(=O)Nc3ccccc3)C2)n1.O=C(O)C(F)(F)F.O=C(O)C(F)(F)F` [GSK2288359], the “%Inh” value in the test with LKB1 was 6%; in the test with LOK, 0%; in the test on LRRK2, 0%; in the test on LTK, 15%; in the test on LYN, 0%; in the test on LZK, 0%. In addition, the “%Inh” value was determined as 29% in the test on MAK, 2% in the test on MAP3K15, 15% with MAP3K1 and 0% with MAP3K2.

In the case of `Cl.Cn1ccc(-c2cccc(Nc3ccnc4cc(-c5nccs5)ccc34)c2)n1` [GW525701], the “%Inh” value is 0% in the test on LKB1; 72% in the test with LOK; 0% in the test on LRRK2; 0% with LTK; 0% with LYN; 48% with LZK. Moreover, the “%Inh” value is listed as 0% in the test with MAK, 0% in the test on MAP3K15, 10% in the test with MAP3K1 and 0% in the test on MAP3K2.

In the case of `COc1cc2ncnc(Nc3ccc(OCc4ccccc4Br)c(Cl)c3)c2cc1OC.Cl` [GI261590], the “%Inh” value with LKB1 is 0%; with LOK it was 96.6%; in the test on LRRK2, 0%; in the test with LTK, 14%; in the test on LYN, 30%; in the test with LZK, 10%. Further, the “%Inh” value in the test on MAK was found to be 33%; in the test with MAP3K15 it was 0%; with MAP3K1, 4%; in the test on MAP3K2 it was 0%.

As for `O=C(Nc1ccccc1F)NC1CCN(c2ccnc(Nc3ccc(F)cc3)n2)C1` (stereo not shown) [GSK1379722], the “%Inh” value is listed as 0% in the test on LKB1; 0% in the test with LOK; 39% in the test with LRRK2; 0% in the test with LTK; 0% with LYN; 23% with LZK. Also, the “%Inh” value in the test with MAK is given as 12%; in the test on MAP3K15, 0%; in the test on MAP3K1, 5%; in the test on MAP3K2 it was 1%.

Turning to `CS(=O)(=O)CCNCc1nc(-c2ccc3ncnc(Nc4ccc(OCc5cccc(F)c5)c(Cl)c4)c3c2)cs1.Cl` [GW583340], the “%Inh” value in the test on LKB1 is listed as 17%; with LOK, 20%; in the test on LRRK2 it was 0%; in the test with LTK, 0%; with LYN, 0%; in the test on LZK, 0%. The “%Inh” value turned out to be 23% in the test on MAK, 0% with MAP3K15, 0% in the test with MAP3K1 and 0% in the test on MAP3K2.

As for `CNc1nccc(-c2c(-c3ccc(F)cc3)ncn2CCCN2CCOCC2)n1` [SB-222516], the “%Inh” value in the test with LKB1, in the test with LOK, in the test with LRRK2, with LTK, with LYN and in the test with LZK was 0% in each case. Also, the “%Inh” value in the test with MAK is reported as 0%; in the test on MAP3K15, 0%; in the test on MAP3K1, 21%; in the test with MAP3K2, 5%.

With `COc1ccc(Nc2nccc(N3CCC(NC(=O)Nc4ccc5c(c4)OCO5)C3)n2)cc1` (stereo not shown) [GSK1379745], the “%Inh” value in the test on LKB1 was found to be 4%; with LOK, 0%; in the test with LRRK2, 1%; with LTK, 18%; in the test with LYN it was 1%; in the test on LZK it was 39%. Besides, the “%Inh” value with MAK was found to be 20%; with MAP3K15 it was 3%; with MAP3K1, 12%; in the test with MAP3K2, 14%.

The record behind these values is PMC5540273 (PLoS ONE, 2017).
